Results reported in PubChem BioAssay (NCI).
About 83,000 compounds went through this panel and 20% of them were active in at least one assay; those are over-represented in the sample as a whole.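 Single-dose data. Exposure time 48 hours. Values below 10 considered active.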 A number with no mark means an inactive call. The source made the active and inactive calls.

The compounds below were run on SF-539 CNS (assay: NCI-60 one-dose screen, 48 h (100 = growth as untreated, 0 = no growth, -100 = all killed)). Settings: 10 µM unless noted.

Row | Structure (SMILES) | growth
1 | CCCCCCCC/C=C\CCCCCCCCOc1ccc(CC(=O)NCC[N+]2(C)CCOCC2)cc1 | 81.1%
2 | O=C(NNc1cnccn1)c1nc2cc(F)ccc2n2cccc12 | 5.57% (active)
3 | O=C(C1=Cc2cc3ccccc3n2Cc2cnnn21)c1ccc(O)cc1 | 61.5%

Each compound was assayed on UACC-257 melanoma in the same assay as above. Settings: 10 µM unless noted.

Row | Structure (SMILES) | growth
4 | CCOC(=O)CC1CSC(Nc2ccccc2)=N1 (stereo unspecified) | 97.9%
5 | O=S(=O)(Nc1cc(Sc2cccc3cccnc23)c(O)c2ccccc12)c1ccccc1 | -9.38% (active)
6 | COc1ccc(C(=O)c2cc3c(N)c(C(=O)Nc4ccccc4)sc3nc2C)cc1 | 70.7%
7 | N=c1c(S(=O)(=O)c2ccccc2)cc2c(=O)n3ccccc3nc2n1CC1CCCO1 (stereo unspecified) | 109%
8 | CC(C)(C)c1cc(Cl)c(O)c(CNCCO)c1 | 110%
9 | CCN(CC)CCN1C(=O)c2c(c(C)c3c(oc4ccc(O)cc43)c2C)C1=O | 93.1%
10 | Fc1cccc(-c2ccc3c(c2)C2(CCNCC2)CN3)c1 | 126%
11 | C=CC(=O)Nc1ccc(Oc2nccc(Nc3nnc(-c4ccc(C)cc4)s3)n2)cc1 | 86.5%
12 | NC1(CO)COC(c2ccccc2)OC1 (stereo unspecified) | 98.4%
13 | CCNc1ccc(-c2nc3ccccc3n3cccc23)cc1 | 84.9%
14 | CC[N+]1(CC)CC[N+]2(CCCC(C)CC2)CC1 (stereo unspecified) | 98.2%
15 | N=C(N)c1ccc(-c2ccc(-c3ccccc3)s2)cc1 | 103%
16 | O=C(CSc1nc(-c2ccccc2)cc(=O)[nH]1)Nc1nc(-c2ccccc2)cs1 | 94.6%
